Source: PubChem BioAssay AID1159580 (chemical genetic matrix, 2015)
Out of some 5,500 compounds screened, about 2,000 (36%) were called active. Inconclusive results (about 18%) are left out. Cut-off read from the data, not from the text of the source: active = normalized growth mostly below about 0.91 (no sharp cut-off); inconclusive = no clear call, values can overlap the other calls; inactive = mostly above about 0.92. The list shows a part of the results.

Assay: chemical genetic growth profiling, strain panel (AID 1159580);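 note: tested at 20 µM; growth read once vehicle control cultures reached saturation at 30 °C; 1 = growth at the plate median or of vehicle wells; lower values mean less growth of the strain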
Conditions: growth OD
[1] = S. cerevisiae deletion strains, locus YAL013W, strain DEP1, active compounds read low
[2] = S. cerevisiae deletion strains, locus YAL040C, strain CLN3, active compounds read low
[3] = S. cerevisiae deletion strains, locus YCL061C, strain MRC1 (second series), active compounds read low
[4] = S. cerevisiae deletion strains, locus YDR150W, strain NUM1, active compounds read low
[5] = S. cerevisiae deletion strains, locus YDR363W, strain ESC2, active compounds read low
[6] = S. cerevisiae deletion strains, locus YER002W, strain NOP16, active compounds read low
[7] = S. cerevisiae deletion strains, locus YGR078C, strain PAC10, active compounds read low
[8] = S. cerevisiae deletion strains, locus YGR229C, strain SMI1, active compounds read low
[9] = S. cerevisiae deletion strains, locus YJR075W, strain HOC1, active compounds read low
[10] = S. cerevisiae deletion strains, locus YNL128W, strain TEP1, active compounds read low
[11] = S. cerevisiae deletion strains, locus YNL175C, strain NOP13, active compounds read low
[12] = S. cerevisiae deletion strains, locus YNL197C, strain WHI3, active compounds read low
[13] = S. cerevisiae deletion strains, locus YNL224C, strain SQS1, active compounds read low
[14] = S. cerevisiae deletion strains, locus YNL322C, strain KRE1, active compounds read low
[15] = S. cerevisiae deletion strains, locus YOR083W, strain WHI5 (second series), active compounds read low
[16] = S. cerevisiae deletion strains, locus YPL055C, strain LGE1, active compounds read low
[17] = S. cerevisiae deletion strains, locus YPL241C, strain CIN2, active compounds read low
[18] = S. cerevisiae deletion strains, locus YDL101C, strain DUN1, active compounds read low
[19] = S. cerevisiae deletion strains, locus YHR030C, strain SLT2, active compounds read low
[20] = S. cerevisiae deletion strains, locus YMR263W, strain SAP30, active compounds read low

Measured: normalized growth

N#C/C(=C\c1ccc(O)c(O)c1)C(=O)Nc1ccccc1
inactive: [1] 0.988 | [2] 1 | [3] 1.01 | [4] 0.996 | [5] 1.05 | [6] 1.01 | [7] 1.05 | [8] 0.966 | [9] 1.01 | S. cerevisiae deletion strains, locus YMR307W, strain GAS1, active compounds read low 1 | [10] 1.04 | [11] 1.03 | [12] 1 | [13] 1.03 | [14] 0.989 | [15] 1.02 | [16] 1.01 | [17] 1.01

Cn1c([N+](=O)[O-])cnc1/C=C(\C#N)C(=O)Nc1ccc(F)cc1
inactive: S. cerevisiae deletion strains, locus YDL108W, strain KIN28, active compounds read low 0.92 | S. cerevisiae deletion strains, locus YDR052C, strain DBF4, active compounds read low 0.936 | S. cerevisiae deletion strains, locus YFL009W, strain cdc4, active compounds read low 0.913 | S. cerevisiae deletion strains, locus YPR106W, strain ISR1, active compounds read low 0.968
active: S. cerevisiae deletion strains, locus YAR019C, strain CDC15, active compounds read low 0.267 | S. cerevisiae deletion strains, locus YBL105C, strain PKC1, active compounds read low 0.368 | S. cerevisiae deletion strains, locus YBR135W, strain CKS1, active compounds read low 0.436 | S. cerevisiae deletion strains, locus YBR136W, strain MEC1, active compounds read low 0.608 | S. cerevisiae deletion strains, locus YBR160W, strain CDC28, active compounds read low 0.639 | S. cerevisiae deletion strains, locus YDL017W, strain CDC7, active compounds read low 0.541 | S. cerevisiae deletion strains, locus YDL028C, strain MPS1, active compounds read low 0.874 | [18] 0.852 | S. cerevisiae deletion strains, locus YDL214C, strain PRR2, active compounds read low 0.37 | S. cerevisiae deletion strains, locus YDR226W, strain ADK1, active compounds read low 0.642 | S. cerevisiae deletion strains, locus YDR477W, strain SNF1, active compounds read low 0.104 | S. cerevisiae deletion strains, locus YER123W, strain YCK3, active compounds read low 0.408 | S. cerevisiae deletion strains, locus YER133W, strain GLC7, active compounds read low 0.3 | S. cerevisiae deletion strains, locus YFL029C, strain CAK1, active compounds read low 0.542 | S. cerevisiae deletion strains, locus YFR019W, strain FAB1, active compounds read low 0.262 | S. cerevisiae deletion strains, locus YFR028C, strain CDC14, active compounds read low 0.2 | S. cerevisiae deletion strains, locus YGR040W, strain KSS1, active compounds read low 0.139 | S. cerevisiae deletion strains, locus YGR052W, strain FMP48, active compounds read low 0.305 | S. cerevisiae deletion strains, locus YGR092W, strain DBF2, active compounds read low 0.118 | [19] 0.234 | S. cerevisiae deletion strains, locus YHR079C, strain IRE1, active compounds read low 0.366 | S. cerevisiae deletion strains, locus YHR082C, strain KSP1, active compounds read low 0.371 | S. cerevisiae deletion strains, locus YHR205W, strain SCH9, active compounds read low 0.0146 | S. cerevisiae deletion strains, locus YIL147C, strain SLN1, active compounds read low 0.741 | S. cerevisiae deletion strains, locus YJL095W, strain BCK1, active compounds read low 0.149 | S. cerevisiae deletion strains, locus YJL157C, strain FAR1, active compounds read low 0.346 | S. cerevisiae deletion strains, locus YJR016C, strain ILV3, active compounds read low 0.436 | S. cerevisiae deletion strains, locus YJR066W, strain TOR1 (second series), active compounds read low 0.116 | S. cerevisiae deletion strains, locus YJR066W, strain TOR1, active compounds read low 0.207 | S. cerevisiae deletion strains, locus YKL048C, strain ELM1, active compounds read low 0.168 | S. cerevisiae deletion strains, locus YKL067W, strain YNK1, active compounds read low 0.43 | S. cerevisiae deletion strains, locus YKL101W, strain HSL1, active compounds read low 0.157 | S. cerevisiae deletion strains, locus YKL193C, strain SDS22, active compounds read low 0.399 | S. cerevisiae deletion strains, locus YKL203C, strain TOR2, active compounds read low 0.119 | S. cerevisiae deletion strains, locus YLR113W, strain HOG1, active compounds read low 0.319 | S. cerevisiae deletion strains, locus YLR133W, strain CKI1, active compounds read low 0.111 | S. cerevisiae deletion strains, locus YLR403W, strain SFP1, active compounds read low 0.0176 | S. cerevisiae deletion strains, locus YML070W, strain DAK1, active compounds read low 0.28 | S. cerevisiae deletion strains, locus YMR001C, strain CDC5, active compounds read low 0.438 | S. cerevisiae deletion strains, locus YMR205C, strain PFK2 (second series), active compounds read low 0.139 | S. cerevisiae deletion strains, locus YMR277W, strain FCP1, active compounds read low 0.347 | S. cerevisiae deletion strains, locus YNL006W, strain LST8, active compounds read low 0.219 | S. cerevisiae deletion strains, locus YNL020C, strain ARK1, active compounds read low 0.119 | S. cerevisiae deletion strains, locus YNL161W, strain CBK1, active compounds read low 0.324 | S. cerevisiae deletion strains, locus YNL183C, strain NPR1, active compounds read low 0.168 | S. cerevisiae deletion strains, locus YNL207W, strain RIO2, active compounds read low 0.635 | S. cerevisiae deletion strains, locus YNL222W, strain SSU72, active compounds read low 0.411 | S. cerevisiae deletion strains, locus YNL307C, strain MCK1 (second series), active compounds read low 0.117 | S. cerevisiae deletion strains, locus YOL078W, strain AVO1, active compounds read low 0.47 | S. cerevisiae deletion strains, locus YOL136C, strain PFK27, active compounds read low 0.431 | S. cerevisiae deletion strains, locus YOR061W, strain CKA2, active compounds read low 0.168 | S. cerevisiae deletion strains, locus YOR119C, strain RIO1, active compounds read low 0.162 | S. cerevisiae deletion strains, locus YOR231W, strain MKK1, active compounds read low 0.418 | S. cerevisiae deletion strains, locus YOR329C, strain SCD5, active compounds read low 0.372 | S. cerevisiae deletion strains, locus YPL031C, strain PHO85, active compounds read low 0.104 | S. cerevisiae deletion strains, locus YPL153C, strain RAD53, active compounds read low 0.112 | S. cerevisiae deletion strains, locus YPL204W, strain HRR25, active compounds read low 0.109 | S. cerevisiae deletion strains, locus YPL209C, strain IPL1, active compounds read low 0.476 | S. cerevisiae deletion strains, locus YPL256C, strain CLN2, active compounds read low 0.448 | S. cerevisiae deletion strains, locus YPR025C, strain CCL1, active compounds read low 0.403

CN(C)/C=C(\C#N)C(=O)Nc1ccc(F)c(Cl)c1
inactive: [1] 0.971 | S. cerevisiae deletion strains, locus YBR229C, strain ROT2, active compounds read low 1.01 | S. cerevisiae deletion strains, locus YCL061C, strain MRC1, active compounds read low 0.978 | [18] 0.981 | [4] 0.991 | S. cerevisiae deletion strains, locus YEL061C, strain CIN8, active compounds read low 1.01 | [7] 0.992 | [19] 0.983 | S. cerevisiae deletion strains, locus YHR087W, strain rtc3, active compounds read low 1.01 | S. cerevisiae deletion strains, locus YJR043C, strain POL32, active compounds read low 0.97 | [9] 1.01 | S. cerevisiae deletion strains, locus YKL190W, strain CNB1, active compounds read low 1.01 | S. cerevisiae deletion strains, locus YLR039C, strain RIC1, active compounds read low 1.07 | S. cerevisiae deletion strains, locus YLR058C, strain SHM2 (second series), active compounds read low 1.01 | S. cerevisiae deletion strains, locus YLR085C, strain ARP6, active compounds read low 0.912 | S. cerevisiae deletion strains, locus YLR262C, strain YPT6, active compounds read low 1.16 | S. cerevisiae deletion strains, locus YML094W, strain GIM5, active compounds read low 0.988 | S. cerevisiae deletion strains, locus YMR219W, strain ESC1, active compounds read low 1.01 | [20] 1 | [10] 1 | S. cerevisiae deletion strains, locus YNL153C, strain GIM3, active compounds read low 0.976 | S. cerevisiae deletion strains, locus YNL298W, strain CLA4 (second series), active compounds read low 0.97 | [14] 1.02 | S. cerevisiae deletion strains, locus YNR030W, strain Alg12, active compounds read low 1.01 | S. cerevisiae deletion strains, locus YOL006C, strain TOP1, active compounds read low 0.965 | [16] 0.959 | [17] 0.977 | S. cerevisiae deletion strains, locus YPR135W, strain CTF4, active compounds read low 0.991 | S. cerevisiae strains, strain wild type, active compounds read low 1.01

Nc1nc2[nH]c(=O)cnc2c(=O)[nH]1
inactive: [1] 0.996 | [2] 1.06 | [3] 0.994 | [5] 0.985 | [6] 0.949 | [8] 1.01 | [20] 0.99 | [11] 0.983 | [12] 0.977 | [13] 0.987 | [14] 1.01 | [15] 0.988
